Pf Dd2 growth – qHTS Primary assay for Inhibitors of Plasmodium falciparum Dd2 growth in vitro | Potency, µM (series often up to 28.9 µM), actives largely listed as inhibitors | P. falciparum Dd2 growth, SYBR Green, 72 h | actives 4.3% (n = 120,000) | AID 1347417, 2020; active means well fitted inhibition curve with a large enough effect; further: nearly all actives have a fitted effect of over 65% in size
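Readout: SYBR Green fluorescence, 485 nm excitation, 535 nm emission, after ~16 h lysis at 37C. Before that, Dd2-infected red cells (2.5% hematocrit) grew 72 h with compound, 29 uM top final concentration.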
Hits are given with their value; 0 = inactive. Shown is part of a subset that was picked to be rich in hits.

SMILES	Pf Dd2 growth
CCOc1ccc(NC(=O)CC2C(=O)N(c3ccccc3)C(=O)N2C2CCCC2)cc1 (stereo unspecified)	0
COC(C(=O)N1CC(=O)N(Cc2cccnc2)CC(OCc2ccccc2)C1)c1ccccc1 (stereo unspecified)	0
CCc1nc2c(c(-c3ccc(O)cc3)n1)CCN(Cc1ccccc1C(F)(F)F)CC2	1.8µM
CC(C)CNC(=O)CC1Sc2ncccc2N(CC(C)C)C1=O (stereo unspecified)	0
Cc1ccc(C)c(Cn2c(=O)n(Cc3ccc(C(=O)NC4CCN(Cc5ccccc5)CC4)cc3)c(=O)c3ccccc32)c1	0
Cc1ccc(CNc2ccc3nnc(C4CCC4)n3n2)o1	7.1µM
Cc1ccc(C(=O)N2CCc3nc(-c4ccccc4)nc(-c4ccc(Cl)cc4)c3C2)cc1	10µM
Cc1noc(-c2cccn3c(CNC(=O)c4cccc(N(C)C)c4)nnc23)n1	0.56µM
CCCN1CCCC2(Cc3ccccc3CN(C(=O)C3CCN(C)CC3)C2)C1 (stereo unspecified)	0
CCc1ccc(CNC(=O)c2cc(-c3ccc(Cl)s3)nc3ccccc23)cc1	0
COc1ccccc1NC(=O)Cn1c(=O)n(Cc2ccccc2)c(=O)c2c3c(sc21)CN(C(C)=O)CC3	0
Cc1cccc(NC(=O)CSc2nnc(C)c(=O)[nH]2)c1	0
CCC1Oc2ccc(NC(=O)COc3ccccc3)cc2CN(Cc2cccc(OC)c2)C1=O (stereo unspecified)	0
Cc1cc(C)n(Cc2ccc(C(=O)N3CCC(N4C[C@H](O)C[C@H]4C(=O)NC4CCCCC4)CC3)o2)n1	5µM
COc1ccc2c(c1)CN(Cc1ccc(C(F)(F)F)cc1)CC[C@H]1COC(=O)N21	0
CCOCCn1c(=O)[nH]c2cc(C(=O)NCCn3cnnc3)ccc21	0
Cc1cccc(CN2CCc3c(n(Cc4cccnc4)n(-c4ccccc4)c3=O)C2)n1	0
Cc1ccc(C(=O)N2CCCC2c2nncn2Cc2ccncc2)c(=O)[nH]1 (stereo unspecified)	0
O=C(c1c[nH]c2ccccc12)N1CCC2(CC1)CN(c1ccncn1)CC2CO (stereo unspecified)	5.6µM
Cc1ccc(C(=O)NCCn2cccc2-c2nc(-c3ccc4c(c3)OCO4)no2)cc1C	0
COCCOC1CCOC2(CCN(C(=O)c3nn(C)c4ccccc34)CC2)C1 (stereo unspecified)	5.6µM
Cc1ccc(-n2ncc(C(=O)N3CCc4ccccc4C3)c2C2CCN(C(=O)OC(C)(C)C)CC2)cc1C	0
O=C(NCc1cc2ccc(F)cc2[nH]c1=O)C1CC2(CCNCC2)CN1 (stereo unspecified)	0
O[C@@H]1C[C@@H](c2nc(C3CC3)no2)N(Cc2cccs2)C1	0
Cc1cc(C(=O)N2CCCC(CCc3c(F)cccc3F)C2)no1 (stereo unspecified)	0
SMILES	Pf Dd2 growth
Cc1cccc(N2CCN(C(=O)c3cnn(-c4ccccc4)c3C3CCN(C(=O)OC(C)(C)C)CC3)CC2)c1C	10µM
COc1ccc(-c2noc(N3CCN(c4ccc(C)cc4)C(C)C3)n2)cc1OC (stereo unspecified)	1.58µM
COc1ccc(-c2noc([C@@H](C)NS(=O)(=O)CC(C)C)c2C(=O)O)cc1	0
Clc1ccc(CNc2nc(-c3ccccc3)no2)cc1	11µM
COc1ccc(CN2CCC3(C2)C(=O)N(C)c2ccccc23)cc1 (stereo unspecified)	0
O=C(COc1ccc(F)cc1)N1CCC2(CC1)CC(OCC1CC1)CCO2 (stereo unspecified)	0
COCC(=O)N1CCc2nc(-c3ccccc3)nc(-c3ccc(OC)cc3)c2C1	0
CCCN1CC(Oc2ccc(-c3noc(-c4cccnc4)n3)cc2)C1	0
Cc1noc(-c2ccn3c(CNC(=O)c4ccc(C)c(F)c4)nnc3c2)n1	0
NC(=O)c1ccc(NC(=O)c2cc3n(n2)CC(c2ccc(Br)cc2)OC3)cc1 (stereo unspecified)	0
O=C(NC1CCCC1)c1ccc2c(=O)n(Cc3ccccc3)c(SCc3cccc(F)c3)nc2c1	0
CN(CC1Cc2ccccc2O1)C(=O)c1cn(Cc2ccccc2F)nn1 (stereo unspecified)	0
CCOC(=O)c1ccccc1NC(=O)Cn1c2ncccc2c(=O)n1-c1ccccc1	0
O=C1Nc2ccccc2CC12CCN(Cc1cccc3ccccc13)CC2	0
CC1=C[C@@H](CN(C)CCO)[C@H](C(C)C)C[C@H]1Cc1nnc(-c2ccc(N(C)C)cc2)o1	2.5µM
Cc1ccc2c(=O)cc(C(=O)Nc3sc4c(c3C(=O)NCc3ccco3)CCC4)oc2c1C	0
COc1ccc(C(=O)NC2CCN(c3cc(C(F)(F)F)nc(C)n3)CC2)c(C)c1	0
CN(C)C(=O)c1cc2c(s1)CCC(C(=O)NCc1ccncc1)C2 (stereo unspecified)	0
CN1CCc2nc3sc(C(=O)Nc4ccccc4OC(F)(F)F)c(N)c3cc2C1	0
